In paper PMC11006913:
Residue numbers refer to the chain shown, from its start.

molecular target: T1, SIX6 (Homo sapiens, UniProt O95475 114-200); test: PBM; 200 nM protein, PBS; conditions: dsDNA, one strand shown
T1 sequence: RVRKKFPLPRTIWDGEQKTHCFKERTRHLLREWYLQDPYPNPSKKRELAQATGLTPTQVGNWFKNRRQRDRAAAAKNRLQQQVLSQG

Row | Sequence | binding signal
1 | CCAGTGCG | 9.01 upbm affinity estimate (log intensity, higher = more binding, comparable within an allelic series)
2 | GATATCCA | 10.9 upbm affinity estimate (log intensity, higher = more binding, comparable within an allelic series)
3 | ATATCATG | 11 upbm affinity estimate (log intensity, higher = more binding, comparable within an allelic series)
4 | CATGATCA | 10.3 upbm affinity estimate (log intensity, higher = more binding, comparable within an allelic series)
5 | GTGATATA | 11.1 upbm affinity estimate (log intensity, higher = more binding, comparable within an allelic series)
6 | GGCCCCAA | 8.82 upbm affinity estimate (log intensity, higher = more binding, comparable within an allelic series)
7 | AGTATCAT | 11.2 upbm affinity estimate (log intensity, higher = more binding, comparable within an allelic series)
8 | AGGGTATC | 11.1 upbm affinity estimate (log intensity, higher = more binding, comparable within an allelic series)
9 | AGGGCCCG | 8.95 upbm affinity estimate (log intensity, higher = more binding, comparable within an allelic series)
10 | GGCCTCCA | 8.82 upbm affinity estimate (log intensity, higher = more binding, comparable within an allelic series)
11 | ACTGCCGG | 9.23 upbm affinity estimate (log intensity, higher = more binding, comparable within an allelic series)
12 | GGCCCCGA | 8.99 upbm affinity estimate (log intensity, higher = more binding, comparable within an allelic series)
13 | GCCAGTCC | 8.9 upbm affinity estimate (log intensity, higher = more binding, comparable within an allelic series)
14 | GCAGTGGC | 8.98 upbm affinity estimate (log intensity, higher = more binding, comparable within an allelic series)
15 | GCGCTGCC | 8.71 upbm affinity estimate (log intensity, higher = more binding, comparable within an allelic series)
16 | CCGGCGCC | 9.02 upbm affinity estimate (log intensity, higher = more binding, comparable within an allelic series)
17 | CAGGGCGC | 9.01 upbm affinity estimate (log intensity, higher = more binding, comparable within an allelic series)
18 | CCCCGAGG | 8.97 upbm affinity estimate (log intensity, higher = more binding, comparable within an allelic series)
19 | AGCTCCGC | 8.9 upbm affinity estimate (log intensity, higher = more binding, comparable within an allelic series)
20 | GATATCAC | 11.1 upbm affinity estimate (log intensity, higher = more binding, comparable within an allelic series)

Row | Sequence | binding signal
21 | GATACCCC | 11.3 upbm affinity estimate (log intensity, higher = more binding, comparable within an allelic series)
22 | ACTGATAC | 11 upbm affinity estimate (log intensity, higher = more binding, comparable within an allelic series)
23 | ATATACAC | 10.9 upbm affinity estimate (log intensity, higher = more binding, comparable within an allelic series)
24 | CGGCCTTC | 8.77 upbm affinity estimate (log intensity, higher = more binding, comparable within an allelic series)
25 | CCGGGGCC | 9.09 upbm affinity estimate (log intensity, higher = more binding, comparable within an allelic series)
26 | AGCGGCGC | 8.72 upbm affinity estimate (log intensity, higher = more binding, comparable within an allelic series)
27 | CGGTATCA | 11.1 upbm affinity estimate (log intensity, higher = more binding, comparable within an allelic series)
28 | GTATCAAA | 11.2 upbm affinity estimate (log intensity, higher = more binding, comparable within an allelic series)
29 | CAGTGGCC | 8.95 upbm affinity estimate (log intensity, higher = more binding, comparable within an allelic series)
30 | GATATCTA | 10.9 upbm affinity estimate (log intensity, higher = more binding, comparable within an allelic series)
31 | CCCTCTGC | 9.05 upbm affinity estimate (log intensity, higher = more binding, comparable within an allelic series)
32 | CGGCGGAA | 8.95 upbm affinity estimate (log intensity, higher = more binding, comparable within an allelic series)
33 | CAGTATCA | 10.9 upbm affinity estimate (log intensity, higher = more binding, comparable within an allelic series)
34 | CGCAAGCG | 9.01 upbm affinity estimate (log intensity, higher = more binding, comparable within an allelic series)
35 | AGGCGCCC | 8.6 upbm affinity estimate (log intensity, higher = more binding, comparable within an allelic series)
36 | CCGCCAGC | 9.05 upbm affinity estimate (log intensity, higher = more binding, comparable within an allelic series)
37 | ATGGCCGC | 8.75 upbm affinity estimate (log intensity, higher = more binding, comparable within an allelic series)
38 | GGATATCA | 11.2 upbm affinity estimate (log intensity, higher = more binding, comparable within an allelic series)
39 | CTCGATAC | 10.6 upbm affinity estimate (log intensity, higher = more binding, comparable within an allelic series)
40 | CGCAGCGC | 8.95 upbm affinity estimate (log intensity, higher = more binding, comparable within an allelic series)

molecular target: T2, SIX6 (Homo sapiens, UniProt O95475 114-200, T165I); test: PBM; 200 nM protein, PBS; conditions: dsDNA, one strand shown
T2 sequence: T1 sequence with T52I

Row | Sequence | binding signal
41 | CCAGTGCG | 8.95 upbm affinity estimate (log intensity, higher = more binding, comparable within an allelic series)
42 | GATATCCA | 10.8 upbm affinity estimate (log intensity, higher = more binding, comparable within an allelic series)
43 | ATATCATG | 11 upbm affinity estimate (log intensity, higher = more binding, comparable within an allelic series)
44 | CATGATCA | 10.2 upbm affinity estimate (log intensity, higher = more binding, comparable within an allelic series)
45 | GTGATATA | 11.2 upbm affinity estimate (log intensity, higher = more binding, comparable within an allelic series)
46 | GGCCCCAA | 8.91 upbm affinity estimate (log intensity, higher = more binding, comparable within an allelic series)
47 | AGTATCAT | 11.2 upbm affinity estimate (log intensity, higher = more binding, comparable within an allelic series)
48 | AGGGTATC | 11 upbm affinity estimate (log intensity, higher = more binding, comparable within an allelic series)
49 | AGGGCCCG | 8.9 upbm affinity estimate (log intensity, higher = more binding, comparable within an allelic series)
50 | GGCCTCCA | 8.87 upbm affinity estimate (log intensity, higher = more binding, comparable within an allelic series)
51 | ACTGCCGG | 9.16 upbm affinity estimate (log intensity, higher = more binding, comparable within an allelic series)
52 | GGCCCCGA | 8.84 upbm affinity estimate (log intensity, higher = more binding, comparable within an allelic series)
53 | GCCAGTCC | 8.85 upbm affinity estimate (log intensity, higher = more binding, comparable within an allelic series)
54 | GCAGTGGC | 8.94 upbm affinity estimate (log intensity, higher = more binding, comparable within an allelic series)
55 | GCGCTGCC | 8.78 upbm affinity estimate (log intensity, higher = more binding, comparable within an allelic series)
56 | CCGGCGCC | 8.9 upbm affinity estimate (log intensity, higher = more binding, comparable within an allelic series)
57 | CAGGGCGC | 8.97 upbm affinity estimate (log intensity, higher = more binding, comparable within an allelic series)
58 | CCCCGAGG | 8.96 upbm affinity estimate (log intensity, higher = more binding, comparable within an allelic series)
59 | AGCTCCGC | 9.01 upbm affinity estimate (log intensity, higher = more binding, comparable within an allelic series)
60 | GATATCAC | 11.1 upbm affinity estimate (log intensity, higher = more binding, comparable within an allelic series)

Row | Sequence | binding signal
61 | GATACCCC | 11.2 upbm affinity estimate (log intensity, higher = more binding, comparable within an allelic series)
62 | ACTGATAC | 11 upbm affinity estimate (log intensity, higher = more binding, comparable within an allelic series)
63 | ATATACAC | 10.9 upbm affinity estimate (log intensity, higher = more binding, comparable within an allelic series)
64 | CGGCCTTC | 8.7 upbm affinity estimate (log intensity, higher = more binding, comparable within an allelic series)
65 | CCGGGGCC | 9.09 upbm affinity estimate (log intensity, higher = more binding, comparable within an allelic series)
66 | AGCGGCGC | 8.83 upbm affinity estimate (log intensity, higher = more binding, comparable within an allelic series)
67 | CGGTATCA | 11 upbm affinity estimate (log intensity, higher = more binding, comparable within an allelic series)
68 | GTATCAAA | 11.2 upbm affinity estimate (log intensity, higher = more binding, comparable within an allelic series)
69 | CAGTGGCC | 8.94 upbm affinity estimate (log intensity, higher = more binding, comparable within an allelic series)
70 | GATATCTA | 10.9 upbm affinity estimate (log intensity, higher = more binding, comparable within an allelic series)
71 | CCCTCTGC | 8.97 upbm affinity estimate (log intensity, higher = more binding, comparable within an allelic series)
72 | CGGCGGAA | 8.9 upbm affinity estimate (log intensity, higher = more binding, comparable within an allelic series)
73 | CAGTATCA | 10.9 upbm affinity estimate (log intensity, higher = more binding, comparable within an allelic series)
74 | CGCAAGCG | 8.97 upbm affinity estimate (log intensity, higher = more binding, comparable within an allelic series)
75 | AGGCGCCC | 8.7 upbm affinity estimate (log intensity, higher = more binding, comparable within an allelic series)
76 | CCGCCAGC | 9.03 upbm affinity estimate (log intensity, higher = more binding, comparable within an allelic series)
77 | ATGGCCGC | 8.83 upbm affinity estimate (log intensity, higher = more binding, comparable within an allelic series)
78 | GGATATCA | 11.2 upbm affinity estimate (log intensity, higher = more binding, comparable within an allelic series)
79 | CTCGATAC | 10.5 upbm affinity estimate (log intensity, higher = more binding, comparable within an allelic series)
80 | CGCAGCGC | 9.02 upbm affinity estimate (log intensity, higher = more binding, comparable within an allelic series)
